# Measured values from ChEMBL document CHEMBL1961873, “Compounds: GSK PKIS; Assays: Nanosyn kinase panel” (2012).
# Assays:
# [1] = biological target: Tyrosine-protein kinase Fer (Homo sapiens) (UniProt P16591); conditions: at 1 µM
# [2] = biological target: Tyrosine-protein kinase Fes/Fps (Homo sapiens) (UniProt P07332); conditions: at 0.1 µM
# [3] = biological target: Tyrosine-protein kinase Fes/Fps (Homo sapiens) (UniProt P07332); conditions: at 1 µM
# [4] = biological target: Fibroblast growth factor receptor 1 (Homo sapiens) (UniProt P11362); conditions: at 0.1 µM
# [5] = biological target: Fibroblast growth factor receptor 1 (Homo sapiens) (UniProt P11362); conditions: at 1 µM
# [6] = biological target: Fibroblast growth factor receptor 2 (Homo sapiens) (UniProt P21802); conditions: at 0.1 µM
# [7] = biological target: Fibroblast growth factor receptor 2 (Homo sapiens) (UniProt P21802); conditions: at 1 µM
# [8] = biological target: Fibroblast growth factor receptor 3 (Homo sapiens) (UniProt P22607); conditions: at 0.1 µM
# [9] = biological target: Fibroblast growth factor receptor 3 (Homo sapiens) (UniProt P22607); conditions: at 1 µM
# [10] = biological target: Fibroblast growth factor receptor 4 (Homo sapiens) (UniProt P22455); conditions: at 0.1 µM
# [11] = biological target: Fibroblast growth factor receptor 4 (Homo sapiens) (UniProt P22455); conditions: at 1 µM
# [12] = biological target: Tyrosine-protein kinase Fgr (Homo sapiens) (UniProt P09769); conditions: at 0.1 µM
# [13] = biological target: Tyrosine-protein kinase Fgr (Homo sapiens) (UniProt P09769); conditions: at 1 µM
# [14] = biological target: Vascular endothelial growth factor receptor 1 (Homo sapiens) (UniProt P17948); conditions: at 0.1 µM
# [15] = biological target: Vascular endothelial growth factor receptor 1 (Homo sapiens) (UniProt P17948); conditions: at 1 µM
# [16] = biological target: Receptor-type tyrosine-protein kinase FLT3 (Homo sapiens) (UniProt P36888); conditions: at 0.1 µM
# [17] = biological target: Receptor-type tyrosine-protein kinase FLT3 (Homo sapiens) (UniProt P36888); conditions: at 1 µM
# [18] = tested on: T1, Receptor-type tyrosine-protein kinase FLT3 (Homo sapiens), P36888 [D835Y]; conditions: at 0.1 µM
# T1 sequence (whole entry): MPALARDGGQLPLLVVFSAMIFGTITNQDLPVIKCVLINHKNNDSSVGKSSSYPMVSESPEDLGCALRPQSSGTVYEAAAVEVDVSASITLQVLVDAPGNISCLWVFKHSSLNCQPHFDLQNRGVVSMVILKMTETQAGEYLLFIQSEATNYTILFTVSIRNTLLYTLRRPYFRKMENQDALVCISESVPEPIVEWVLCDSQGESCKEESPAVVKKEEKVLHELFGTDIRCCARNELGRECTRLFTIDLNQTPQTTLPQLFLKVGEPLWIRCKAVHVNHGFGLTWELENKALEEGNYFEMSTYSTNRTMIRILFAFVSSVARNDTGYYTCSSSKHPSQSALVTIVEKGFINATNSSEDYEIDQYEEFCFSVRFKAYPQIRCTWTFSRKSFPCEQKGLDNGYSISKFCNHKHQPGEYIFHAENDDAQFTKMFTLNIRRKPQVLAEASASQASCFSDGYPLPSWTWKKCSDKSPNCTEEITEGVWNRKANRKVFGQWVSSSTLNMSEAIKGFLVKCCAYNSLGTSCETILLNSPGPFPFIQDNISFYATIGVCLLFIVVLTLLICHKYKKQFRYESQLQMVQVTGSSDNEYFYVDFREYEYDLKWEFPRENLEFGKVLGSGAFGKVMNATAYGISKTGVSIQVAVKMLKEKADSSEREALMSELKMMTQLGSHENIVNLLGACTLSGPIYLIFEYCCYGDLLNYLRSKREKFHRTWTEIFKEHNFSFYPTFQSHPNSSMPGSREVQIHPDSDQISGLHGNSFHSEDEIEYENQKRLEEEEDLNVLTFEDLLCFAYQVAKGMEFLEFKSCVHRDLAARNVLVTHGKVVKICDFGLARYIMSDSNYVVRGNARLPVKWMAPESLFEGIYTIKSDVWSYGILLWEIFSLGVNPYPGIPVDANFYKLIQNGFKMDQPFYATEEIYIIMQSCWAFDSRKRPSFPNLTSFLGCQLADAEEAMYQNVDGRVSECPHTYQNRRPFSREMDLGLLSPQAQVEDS
# [19] = biological target: Non-receptor tyrosine-protein kinase TYK2 (Homo sapiens) (UniProt P29597); conditions: at 1 µM;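 further: values are mean percent inhibition of TYK2 kinase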
# [20] = biological target: T2, Tyrosine-protein kinase receptor TYRO3 (Homo sapiens) (UniProt Q06418); conditions: at 0.1 µM;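 further: reported percentages are averaged inhibition values of TYRO3 kinase activity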
# T2 sequence (whole entry): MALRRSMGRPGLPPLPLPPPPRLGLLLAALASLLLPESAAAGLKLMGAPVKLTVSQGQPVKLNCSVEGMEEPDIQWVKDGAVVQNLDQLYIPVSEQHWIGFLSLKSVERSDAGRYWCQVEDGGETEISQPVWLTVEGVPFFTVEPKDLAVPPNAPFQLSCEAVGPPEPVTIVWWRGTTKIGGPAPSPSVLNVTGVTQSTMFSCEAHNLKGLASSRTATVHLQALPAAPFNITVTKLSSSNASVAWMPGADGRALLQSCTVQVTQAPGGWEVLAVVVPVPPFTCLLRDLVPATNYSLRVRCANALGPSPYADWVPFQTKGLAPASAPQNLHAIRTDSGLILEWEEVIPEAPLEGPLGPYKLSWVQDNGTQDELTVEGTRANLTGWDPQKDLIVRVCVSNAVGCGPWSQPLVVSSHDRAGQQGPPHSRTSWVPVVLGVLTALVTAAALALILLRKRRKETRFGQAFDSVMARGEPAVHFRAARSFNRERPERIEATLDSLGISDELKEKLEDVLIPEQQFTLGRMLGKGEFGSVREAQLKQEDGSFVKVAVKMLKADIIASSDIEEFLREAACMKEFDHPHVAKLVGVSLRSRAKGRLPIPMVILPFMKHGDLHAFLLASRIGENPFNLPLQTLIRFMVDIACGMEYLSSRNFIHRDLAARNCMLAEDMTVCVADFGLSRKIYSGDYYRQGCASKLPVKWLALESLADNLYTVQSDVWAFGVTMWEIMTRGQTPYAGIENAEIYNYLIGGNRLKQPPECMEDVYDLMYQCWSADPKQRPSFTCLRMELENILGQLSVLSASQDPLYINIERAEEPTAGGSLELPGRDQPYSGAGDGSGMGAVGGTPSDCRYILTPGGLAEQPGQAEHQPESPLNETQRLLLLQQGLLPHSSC
# Tyrosine-protein kinase Fer (Homo sapiens), sequence (P16591 whole entry, looked up): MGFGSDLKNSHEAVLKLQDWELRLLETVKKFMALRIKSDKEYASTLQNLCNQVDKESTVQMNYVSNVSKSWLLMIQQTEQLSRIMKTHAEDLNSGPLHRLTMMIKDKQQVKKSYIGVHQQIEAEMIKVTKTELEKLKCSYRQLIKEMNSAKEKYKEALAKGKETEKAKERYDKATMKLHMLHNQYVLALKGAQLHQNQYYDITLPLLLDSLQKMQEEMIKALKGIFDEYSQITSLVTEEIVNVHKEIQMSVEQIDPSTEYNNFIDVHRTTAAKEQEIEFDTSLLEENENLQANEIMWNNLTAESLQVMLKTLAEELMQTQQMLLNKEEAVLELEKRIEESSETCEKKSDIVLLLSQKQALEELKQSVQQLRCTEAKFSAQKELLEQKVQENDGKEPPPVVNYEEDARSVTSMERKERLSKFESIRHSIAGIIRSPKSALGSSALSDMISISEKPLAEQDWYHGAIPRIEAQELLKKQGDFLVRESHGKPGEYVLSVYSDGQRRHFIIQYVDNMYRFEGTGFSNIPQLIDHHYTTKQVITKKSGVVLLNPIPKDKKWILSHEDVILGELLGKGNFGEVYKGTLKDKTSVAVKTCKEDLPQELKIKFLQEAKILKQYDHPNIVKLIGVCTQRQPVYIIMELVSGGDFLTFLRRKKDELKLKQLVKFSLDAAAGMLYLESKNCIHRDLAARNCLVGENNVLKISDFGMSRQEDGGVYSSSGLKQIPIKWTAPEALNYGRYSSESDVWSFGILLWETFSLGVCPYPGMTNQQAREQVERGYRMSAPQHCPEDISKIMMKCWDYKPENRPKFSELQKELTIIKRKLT
# Tyrosine-protein kinase Fgr (Homo sapiens), sequence (P09769 2-529 limits assumed): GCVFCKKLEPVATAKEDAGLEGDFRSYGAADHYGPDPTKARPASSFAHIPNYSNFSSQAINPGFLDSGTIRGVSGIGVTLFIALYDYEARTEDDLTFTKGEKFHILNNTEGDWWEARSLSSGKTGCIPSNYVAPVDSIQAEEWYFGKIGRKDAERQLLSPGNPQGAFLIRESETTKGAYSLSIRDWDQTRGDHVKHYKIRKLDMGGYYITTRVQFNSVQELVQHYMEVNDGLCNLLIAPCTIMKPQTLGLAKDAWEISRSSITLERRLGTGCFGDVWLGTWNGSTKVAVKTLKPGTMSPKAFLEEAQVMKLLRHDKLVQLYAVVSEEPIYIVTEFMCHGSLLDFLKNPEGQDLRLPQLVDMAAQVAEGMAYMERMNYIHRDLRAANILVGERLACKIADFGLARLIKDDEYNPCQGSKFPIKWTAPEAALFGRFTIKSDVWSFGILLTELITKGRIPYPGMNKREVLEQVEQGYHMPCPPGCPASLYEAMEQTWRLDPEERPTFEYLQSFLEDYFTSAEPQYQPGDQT
# Vascular endothelial growth factor receptor 1 (Homo sapiens), sequence (P17948 whole entry): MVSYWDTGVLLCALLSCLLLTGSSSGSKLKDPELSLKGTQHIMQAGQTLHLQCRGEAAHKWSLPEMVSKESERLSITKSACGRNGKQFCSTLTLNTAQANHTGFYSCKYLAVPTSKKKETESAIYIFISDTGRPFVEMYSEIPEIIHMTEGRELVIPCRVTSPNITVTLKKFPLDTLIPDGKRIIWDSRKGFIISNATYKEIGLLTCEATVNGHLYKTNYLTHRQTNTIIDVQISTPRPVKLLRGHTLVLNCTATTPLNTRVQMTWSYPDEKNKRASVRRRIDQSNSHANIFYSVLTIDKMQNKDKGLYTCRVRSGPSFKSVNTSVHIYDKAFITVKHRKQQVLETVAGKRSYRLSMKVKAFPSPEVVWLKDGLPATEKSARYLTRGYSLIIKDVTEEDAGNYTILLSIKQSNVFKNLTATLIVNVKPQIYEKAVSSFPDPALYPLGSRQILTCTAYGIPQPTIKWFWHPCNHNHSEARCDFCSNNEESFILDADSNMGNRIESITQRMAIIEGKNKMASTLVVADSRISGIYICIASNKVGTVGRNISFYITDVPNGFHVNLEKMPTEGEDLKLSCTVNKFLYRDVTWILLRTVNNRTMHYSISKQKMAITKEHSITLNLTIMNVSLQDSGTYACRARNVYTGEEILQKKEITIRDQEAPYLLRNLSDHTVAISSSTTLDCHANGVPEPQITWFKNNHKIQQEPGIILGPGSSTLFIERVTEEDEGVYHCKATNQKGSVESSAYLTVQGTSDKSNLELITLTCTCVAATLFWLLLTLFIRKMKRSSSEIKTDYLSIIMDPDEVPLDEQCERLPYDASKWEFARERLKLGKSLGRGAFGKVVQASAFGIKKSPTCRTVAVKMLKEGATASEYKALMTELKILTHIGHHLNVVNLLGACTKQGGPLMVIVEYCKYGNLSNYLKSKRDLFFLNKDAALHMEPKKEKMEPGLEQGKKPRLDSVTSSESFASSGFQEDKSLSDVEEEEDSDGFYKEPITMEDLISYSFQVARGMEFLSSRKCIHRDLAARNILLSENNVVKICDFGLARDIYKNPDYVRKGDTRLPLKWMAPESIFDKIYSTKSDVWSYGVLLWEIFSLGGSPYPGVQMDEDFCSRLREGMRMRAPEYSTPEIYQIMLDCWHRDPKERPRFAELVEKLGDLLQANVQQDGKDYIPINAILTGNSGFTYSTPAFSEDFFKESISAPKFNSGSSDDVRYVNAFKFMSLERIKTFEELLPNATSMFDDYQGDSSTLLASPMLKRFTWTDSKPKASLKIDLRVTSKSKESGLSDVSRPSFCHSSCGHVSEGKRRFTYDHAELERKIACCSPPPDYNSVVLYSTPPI
# Fibroblast growth factor receptor 3 (Homo sapiens), sequence (P22607 23-806 limits assumed): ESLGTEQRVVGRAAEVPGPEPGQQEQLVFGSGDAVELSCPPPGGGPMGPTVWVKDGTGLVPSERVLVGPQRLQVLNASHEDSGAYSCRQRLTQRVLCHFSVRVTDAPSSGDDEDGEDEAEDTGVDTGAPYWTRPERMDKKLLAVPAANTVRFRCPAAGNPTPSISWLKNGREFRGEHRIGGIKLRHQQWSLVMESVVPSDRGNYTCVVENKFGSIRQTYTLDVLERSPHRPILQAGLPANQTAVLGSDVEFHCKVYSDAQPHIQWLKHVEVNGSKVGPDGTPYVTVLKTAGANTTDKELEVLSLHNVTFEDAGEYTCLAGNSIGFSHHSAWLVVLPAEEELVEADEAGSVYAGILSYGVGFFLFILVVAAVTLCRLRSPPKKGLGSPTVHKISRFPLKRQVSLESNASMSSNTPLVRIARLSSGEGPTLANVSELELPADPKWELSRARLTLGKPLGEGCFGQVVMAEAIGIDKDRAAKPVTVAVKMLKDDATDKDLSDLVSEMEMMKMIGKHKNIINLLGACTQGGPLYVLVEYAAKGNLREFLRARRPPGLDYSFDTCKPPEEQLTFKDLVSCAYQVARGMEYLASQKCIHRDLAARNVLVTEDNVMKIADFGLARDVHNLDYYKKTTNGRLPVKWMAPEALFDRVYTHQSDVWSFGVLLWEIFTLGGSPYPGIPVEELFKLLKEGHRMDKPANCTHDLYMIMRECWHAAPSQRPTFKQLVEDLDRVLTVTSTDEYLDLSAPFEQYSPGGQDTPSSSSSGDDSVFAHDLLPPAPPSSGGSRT
# Non-receptor tyrosine-protein kinase TYK2 (Homo sapiens), sequence (P29597 whole entry): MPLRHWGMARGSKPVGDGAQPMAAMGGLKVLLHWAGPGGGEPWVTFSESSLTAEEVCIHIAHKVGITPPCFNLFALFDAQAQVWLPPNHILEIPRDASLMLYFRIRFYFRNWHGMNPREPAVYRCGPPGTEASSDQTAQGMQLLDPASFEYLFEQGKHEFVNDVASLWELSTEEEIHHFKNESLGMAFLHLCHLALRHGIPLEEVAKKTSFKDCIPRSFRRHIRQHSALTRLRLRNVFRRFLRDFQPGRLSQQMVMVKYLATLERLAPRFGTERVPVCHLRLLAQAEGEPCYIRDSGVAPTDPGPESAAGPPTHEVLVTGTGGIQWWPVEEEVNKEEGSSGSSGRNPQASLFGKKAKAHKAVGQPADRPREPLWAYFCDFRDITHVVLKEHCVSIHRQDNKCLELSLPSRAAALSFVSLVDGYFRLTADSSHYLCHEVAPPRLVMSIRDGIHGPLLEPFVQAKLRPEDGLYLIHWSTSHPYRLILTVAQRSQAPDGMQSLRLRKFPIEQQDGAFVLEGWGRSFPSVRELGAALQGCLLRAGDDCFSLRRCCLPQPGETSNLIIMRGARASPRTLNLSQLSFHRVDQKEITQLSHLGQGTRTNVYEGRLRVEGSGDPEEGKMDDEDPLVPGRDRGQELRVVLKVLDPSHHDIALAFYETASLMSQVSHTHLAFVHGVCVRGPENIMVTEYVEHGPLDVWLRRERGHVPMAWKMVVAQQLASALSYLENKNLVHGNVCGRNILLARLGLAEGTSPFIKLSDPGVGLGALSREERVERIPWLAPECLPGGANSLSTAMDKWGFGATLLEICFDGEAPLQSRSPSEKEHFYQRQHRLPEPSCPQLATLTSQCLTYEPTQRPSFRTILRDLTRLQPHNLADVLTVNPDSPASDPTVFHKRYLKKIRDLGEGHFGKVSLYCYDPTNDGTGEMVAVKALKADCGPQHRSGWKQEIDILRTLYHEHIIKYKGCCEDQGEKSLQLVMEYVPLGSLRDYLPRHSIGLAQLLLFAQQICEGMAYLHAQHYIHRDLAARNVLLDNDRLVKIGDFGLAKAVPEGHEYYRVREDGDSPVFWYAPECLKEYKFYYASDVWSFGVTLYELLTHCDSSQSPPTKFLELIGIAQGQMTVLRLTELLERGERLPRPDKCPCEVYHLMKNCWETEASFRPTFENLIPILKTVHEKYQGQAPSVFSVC
SMILES,inhibition [1],inhibition [2],inhibition [3],inhibition [4],inhibition [5],inhibition [6],inhibition [7],inhibition [8],inhibition [9],inhibition [10],inhibition [11],inhibition [12],inhibition [13],inhibition [14],inhibition [15],inhibition [16],inhibition [17],inhibition [18],inhibition [19],inhibition [20]
CCCN1CCC=C(c2ccc(Nc3nc(Nc4ccccc4C(N)=O)c4cc[nH]c4n3)c(C)c2)C1,68.7%,16.5%,57.3%,1.72%,7.09%,6.37%,7.35%,6.92%,6.81%,3.01%,1.82%,-0.56%,4.71%,-0.55%,5.76%,6.74%,9.96%,3.17%,-1.46%,0.75%
CCn1c(-c2nonc2N)nc2cncc(C(=O)N3CCNCC3)c21,0.82%,5.22%,4.85%,7.76%,5.74%,11.8%,7.87%,12.3%,7.38%,4.67%,2.67%,1.29%,2.57%,0.7%,2.54%,5.99%,4.6%,-1.23%,-2.3%,1.84%
Cc1cc(O)cc(C)c1/C=C/c1cncc(-c2nn[nH]n2)c1,11.9%,2.28%,3.8%,2.34%,3.83%,1.54%,13.3%,3.74%,2.92%,-9.13%,0.95%,9.4%,51.5%,3.27%,5.69%,2.5%,4.37%,-2.23%,-2.7%,3.72%
CN1CCC(C(=O)Nc2n[nH]c3nnc(-c4ccccc4)cc23)CC1,5.92%,3.95%,3.43%,5.69%,4.3%,5.82%,5.58%,5.57%,4.99%,-8.44%,-0.57%,5.18%,4.46%,0.44%,2.94%,2.28%,1.88%,-4.39%,-0.97%,2.36%
Cc1ccc(C(=O)NC2CCCCC2)cc1-c1ccc(C(=O)NCC2CC2)cc1,4.17%,3.08%,2.29%,3.66%,5.66%,2.75%,6.2%,4.11%,4.7%,-0.52%,2.89%,2.07%,5.25%,2.97%,2.09%,0.22%,-0.64%,-1.58%,-2.34%,1.42%
CC(=O)Nc1cccc(C#Cc2cncnc2Nc2ccc(OCc3cccc(F)c3)c(Cl)c2)n1,4.77%,-0.62%,-1.06%,-3.81%,-5.8%,-4.24%,0.03%,-1.4%,-2.39%,0.06%,0.7%,4.5%,3.79%,-1.03%,-0.69%,-2.34%,-0.61%,1.25%,2.39%,0.18%
COC(=O)Nc1nc2cc(Oc3ccc(NC(=O)Nc4cccc(C(=O)O)c4)cc3)ccc2[nH]1,2.49%,-0.49%,0.5%,-4.37%,-2.27%,-3.37%,5.77%,-1.47%,11.9%,-6.8%,-1.22%,3.78%,6.34%,3.38%,8.22%,1.16%,5.75%,3.31%,-0.42%,0.5%
NCc1ccc(-c2nc(-c3ccc(Cl)c(O)c3)c(-c3ccncc3)[nH]2)cc1,2.5%,0.2%,1.79%,-0.32%,1.38%,-0.38%,6.76%,0.23%,5.11%,-5.87%,2.75%,4.3%,32.8%,19.8%,70.6%,-0.2%,3.28%,2.87%,-1.84%,0.69%
CC1=C(C(=O)Nc2ccc3[nH]ncc3c2)C(c2ccc(Cl)c(Cl)c2)CC(=O)N1 (stereo not given),1.24%,1.63%,2.35%,0.69%,8.25%,0.22%,20.4%,2.17%,14.1%,1.31%,8.43%,1.97%,6.08%,0.2%,2.26%,1.43%,1.54%,-2.38%,3.29%,1.69%
COc1cc(C=NNc2ncnc3c2cnn3-c2ccccc2)ccc1O,4.88%,2.59%,4.03%,1.01%,3.72%,3%,9.48%,2.91%,7.58%,4.25%,3.32%,12.8%,49.6%,3.24%,15.1%,15.6%,54.6%,17.7%,0.57%,5.56%
NC(=O)c1ccc(-c2nc(-c3ccccn3)c(-c3ccc4c(c3)OCO4)[nH]2)cc1,6.64%,1.52%,2.16%,-0.93%,2.26%,0.95%,1.31%,2.79%,1.9%,4.19%,-0.14%,3.69%,5.27%,-0.48%,-1%,1.89%,2.37%,1.11%,-0.31%,2.08%
Nc1nc(-c2ccccn2)c(-c2ccc3ncccc3n2)s1,6.59%,2.12%,3.07%,7%,5.84%,3.92%,7.02%,5.15%,4.97%,-1.61%,0.28%,1.09%,2.08%,0.57%,5.82%,8.03%,2.99%,-0.61%,-1.33%,1.89%
O=C1NC(=O)C(c2ccc(Cl)cc2)=C1Nc1ccc(Cl)c(C(=O)O)c1,1.58%,-3.1%,-3%,-0.91%,2.2%,-2.69%,2.13%,1.31%,2.66%,-0.4%,1.95%,0.15%,2.1%,0.79%,2.99%,-0.57%,1.93%,-7.38%,0.43%,-0.81%
